Test results as given in publication PMC10163288.
The list is a sample of the results. No count for the full screen is at hand.

B1: il10ra_site1_normal_mot_HHH_b2_08186_000000021_0001_43_56_H_._HHH_b2_05014_af2_0002_0000100001_0000002_0 (protein)
chain: SSSSDEEELRELIEEAEELLERGNPEEALEVVLRALQLAFELSNAETLQRIWELLKRIATSSSSS
B2: il10ra_site1_sap_21_mot_HHH_b2_02463_af2_000000222_0001_1_19_H_._HHH_b1_01285_0001_0000200013_0000001_0_0001 (protein)
chain: SSSSDEANQEALELVVEAVRLALRGNPEEAKEVLEEARELAREGNNERLVKMIEDMLRALDSSSS
B3: il10ra_site1_sap_26_mot_HHH_b1_01707_000000240_0001_1_17_H_._HHH_b2_07405_0001_0000500060_0000001_0_0001 (protein)
chain: SSSSDQEFARLMMEALHLAFQLRDPETLRELWELYRRYAEEGDPRYEEALEELLEELRERSSSSS
B4: il10ra_site1_normal_mot_HHH_b2_03328_af2_000000127_0001_1_19_H_._f3d5fbb9806109dc41c8faca98c9de00_0001_1_0001_0000300008_0000002_0_af2pred_dldesign_0_af2pred (protein)
chain: LELSRLLSDAVITAKNPELAQRLAEVAREIAEDPSKLEELLAELLEEAKAAGDEEVVALLEKALE
B5: il10ra_site1_normal_mot_HHH_b2_06767_000000020_0001_41_56_H_._HHH_b2_06012_0001_0000200016_0000002_0_af2pred_0001 (protein)
chain: SSSSSVHEAAQLLLRVARALKEGDEELLEELRKELEELLKKLDDERARLAVRAALAAIKNFSSSS
B6: il10ra_site1_sap_27_mot_HHH_b1_06128_000000102_0001_1_20_H_._HHH_b1_02043_af2_0001_0000100004_0000002_0_0001 (protein)
chain: SSSSDVEEEVRELLEEAQRYYEEGNPQEVFRLIEEAIKVASEHGDEEAQKLVHEFLHEMFGSSSS
B7: il10ra_site1_normal_mot_HHH_b2_00984_000000042_0001_1_20_H_._HHH_b1_04863_af2_0001_0000500015_0000001_0 (protein)
chain: SSSSSDEEEELEELLEQLKKALEENDRELVAQLARRLVQLAFRLSDPEALQEAWELIRLLSSSSS
B8: il10ra_site1_normal_mot_HHH_b1_01821_000000158_0001_23_39_H_._HHH_b1_04578_0001_0000500034_0000001_1 (protein)
chain: SSSSSEFQRLAQRAVQLAFRLSDQEVLRRIWELFKRYIEEGDPRLEEELEELLEELEERGSSSSS
B9: il10ra_site1_normal_mot_HHH_b2_00277_af2_000000172_0001_1_17_H_._HHH_b1_06276_0001_0000100006_0000001_0_af2pred_0001 (protein)
chain: SSSSSSTEEEVEELLEEAKRIEDPEERSYVLTEAWALAYRLNDPELEREIEEVAKRLTSSSSSSS
B10: il10ra_site1_sap_17_mot_HHH_b2_04681_000000155_0001_43_57_H_._HHH_b2_07038_af2_0001_0000400013_0000001_0_0001_af2pred_dldesign_0_af2pred (protein)
chain: SSSSSSSDPERILALIRRALEEEDPEKARELLEEALRLAKEAGNEVAIRAAEYLLRQVSSSSSSS
B11: il10ra_site1_normal_mot_HHH_b2_03328_af2_000000127_0001_1_19_H_._HHH_b1_08499_0001_0000200023_0000001_0 (protein)
chain: SSSSDVAEEAYELSRRAAELLYQGNPEEARELLEEAEELLKERGDHVILFAVRLLLRILNSSSSS
B12: il10ra_site1_normal_mot_HHH_b2_00475_000000107_0001_44_57_H_._HHH_b2_03520_0001_0000400025_0000001_0 (protein)
chain: SSSSDEEEVSHLLFRALQLLEEGDKEEAEELVEEAKRIAEESNDPELERYVEIAEHFVKAHSSSS
B13: il10ra_site1_sap_33_mot_HHH_b2_07521_000000141_0001_20_37_H_._HHH_b2_01915_0001_0000700039_0000001_1_0001 (protein)
chain: SSSSSEEVEELLEQARELAEEGDFEEAAKLLLEALQIAAELQDPELLRLVWEVLHEVARLNSSSS
B14: il10ra_site1_sap_40_mot_HHH_b1_00102_af2_000000216_0001_43_57_H_._HHH_b1_07360_0001_0000500039_0000002_0_0001_af2pred_0001 (protein)
chain: SSSSSDEEELEEEAKRLMEELEKHGDPELFTRLAELAKLLAELGNPLFEEVAELLARLQSSSSSS
B15: il10ra_site1_sap_25_mot_HHH_b2_05540_000000178_0001_1_18_H_._ems_p1-15H-GBL-16H-GABBL-16H_0381_0001_0001_0001_0001_0000500025_0000002_0_0001 (protein)
chain: SSSSSDMEELYRRIAELLRRLREVSPEEREELLREAKELAEELNNEYLKRAIEHMARAVNSSSSS
B16: il10ra_site1_sap_27_mot_HHH_b2_02537_000000065_0001_1_20_H_._HHH_b2_03111_af2_0001_0000200010_0000001_0_0001 (protein)
chain: SSSSSAAEELKEIIEELLRLQREGDEEEFEKLIEEAERELKEKGDQLSLRIIEYILRLFHSSSSS
B17: il10ra_site1_normal_mot_HHH_b1_02062_000000185_0001_1_20_H_._HHH_b1_02799_af2_0001_0000300032_0000001_0 (protein)
chain: SSSSDELLQEVYELSREAAELDSDGDKEEAEKILEEAEEIAKELGNELFLFQVEYMLRLLKSSSS
B18: il10ra_site1_normal_mot_8756ee2cf497b5429c717dfc0c0bcfd6_0001_000000186_0001_1_13_H_._HHH_b2_02097_0001_0000100006_0000001_0 (protein)
chain: SSSSDLEEAIELVRRVVELLHEGNVEEARELVEEAEKVVEEAGNDVLRWQLEYLKRLLERDSSSS
B19: il10ra_site1_normal_mot_HHH_b2_02053_af2_000000006_0001_3_19_H_._HHH_b1_07461_0001_0000100009_0000001_0_af2pred_0001 (protein)
chain: SSSSSASEEVRKLLREALELLDKGNPEEAEELVEEAVRIAEENNNPVLLFVAEFLLKDIRGSSSS
B20: il10ra_site1_normal_mot_HHH_b2_00837_af2_000000287_0001_40_54_H_._HHH_b2_01069_af2_0001_0000200019_0000002_0 (protein)
chain: SSSSDEEERIKKLIEEVEELLEEGDPEEALELLFEATHFALELGNAELLREIWELVRSLKSSSSS
B21: il10ra_site1_normal_mot_HHH_b2_02386_000000054_0001_1_20_H_._HHH_b2_05043_0001_0000400073_0000003_0 (protein)
chain: SSSSTDESYELLREAIEEVIRLYKEGNPEEAEKVVEEVARRLEELGNPLAARQLENLLRLLSSSS
B22: il10ra_site1_normal_mot_HHH_b1_04771_000000013_0001_40_56_H_._HHH_b2_04957_af2_0001_0000100002_0000001_1 (protein)
chain: SSSSSEEVEEAVELSTKAFRLALRGNDEEAEEVLKEALKIAEEGNDPRIREVVEDLLQALSSSSS
B23: il10ra_site1_normal_mot_HHH_b1_01879_000000050_0001_1_18_H_._HHH_b1_00727_af2_0001_0000600044_0000002_0_af2pred_0001 (protein)
chain: SSSSSEEVLRLLLEALKLIRRGDLEEAEEVLKEMERLAEELNDEQARRAVEVLKRLLEELGSSSS
B24: il10ra_site1_sap_19_mot_HHH_b2_00335_000000038_0001_43_57_H_._HHH_b1_03234_0001_0000400063_0000002_0_0001 (protein)
chain: SSSSEAVKRVAELLREASKLQNDGNPEEAERVAEEALEVAEEGNNPLLEWQARFLLHRIRNSSSS

What follows are binders tested against il10ra, Q13651 (assay: yeast display titration).
il10ra, Q13651, sequence (Q13651 whole entry): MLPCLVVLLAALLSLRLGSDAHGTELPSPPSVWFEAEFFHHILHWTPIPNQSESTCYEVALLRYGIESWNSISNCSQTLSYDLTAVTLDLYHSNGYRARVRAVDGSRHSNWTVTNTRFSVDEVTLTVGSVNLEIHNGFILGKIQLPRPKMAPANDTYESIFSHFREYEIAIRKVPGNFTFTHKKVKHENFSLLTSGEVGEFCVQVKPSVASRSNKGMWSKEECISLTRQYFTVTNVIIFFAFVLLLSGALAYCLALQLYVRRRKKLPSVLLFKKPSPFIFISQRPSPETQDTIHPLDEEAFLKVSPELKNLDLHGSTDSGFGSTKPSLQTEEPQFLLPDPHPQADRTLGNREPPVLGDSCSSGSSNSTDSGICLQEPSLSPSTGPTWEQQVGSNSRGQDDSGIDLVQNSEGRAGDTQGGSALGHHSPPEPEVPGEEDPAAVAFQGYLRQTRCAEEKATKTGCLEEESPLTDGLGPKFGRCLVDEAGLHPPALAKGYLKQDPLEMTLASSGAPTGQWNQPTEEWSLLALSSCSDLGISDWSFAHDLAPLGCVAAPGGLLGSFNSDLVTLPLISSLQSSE

Apparent Kd, inactive:
B1 no binding seen, B2 no binding seen, B3 no binding seen, B4 no binding seen, B5 no binding seen, B6 no binding seen, B7 no binding seen, B8 no binding seen, B9 no binding seen, B10 no binding seen, B11 no binding seen, B12 no binding seen, B13 > 2.78 µM, B14 no binding seen, B15 no binding seen, B16 no binding seen, B17 no binding seen, B18 no binding seen, B19 no binding seen, B20 no binding seen, B21 no binding seen, B22 no binding seen, B23 no binding seen, B24 no binding seen
